Measurements reported in PubChem BioAssay (Tox21).
Records with an inconclusive call do not appear. Entries that show only a call come without a potency. A number with no mark means an inactive call. Active and inactive are the calls of the source. Calls come from the whole dose curve; as a rule, active = well fitted curve in the direction sought with a large enough effect in the repeat runs; inconclusive = weak or mixed curves; inactive = no such curve, though single readings can be large; an effect the other way counts as inactive or inconclusive.

Legend:
[1] = qHTS assay to identify small molecule antagonists of the retinoid acid receptor (RAR) signaling pathway - cell viability counter screen (AID 1159551); note: nearly all actives have a fitted effect of over 35% in size
Outline: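 Cytotoxicity counter screen: ATP content quantified by CellTiter-Glo luminescence in C3RL4 cells treated 6 hr at 37 C with compound and retinol (1 uM final). Cells plated at 1,000/well and cultured overnight before dosing.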

[2] = qHTS assay to identify small molecule antagonists of the retinoic acid receptor (RAR) signaling pathway (AID 1159552; note: nearly all actives have a fitted effect of over 50% in size)
Outline: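 Readout: luciferase luminescence, 30 min post-reagent at RT. Setup: C3RL4 RARE reporter cells, compounds plus retinol 1 uM final, 6 hr incubation at 37 C and 5% CO2.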

[3] = qHTS assay to identify small molecule antagonists of the estrogen related receptor (ERR) signaling pathway from Tox21 library - cell viability counter screen (AID 1224834); note: nearly all actives have a fitted effect of over 30% in size
Outline: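 CellTiter-Fluor fluorescence, read after 30 min at 37 C, measures viability of ERR cells. Cells plated at 2,000/well and incubated 6 h before pin-tool compound addition, then exposed 17.5 hours at 37 C.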

[4] = qHTS assay to identify small molecule agonists of the retinoic acid receptor (RAR) signaling pathway (AID 1159553)
Outline: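 Luminescence was measured 30 min after luciferase reagent addition at room temperature. Before that, C3RL4 reporter cells (1,000 per well, plated overnight) were treated with compound for 6 hr at 37 C and 5% CO2.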
Potency is the fitted concentration of half-maximal effect.

Structure (SMILES) | Potency [1] | Potency [2] | Potency [3] | Potency [4]
COc1ccccc1C=O | inactive | inactive | inactive | 
C[C@]12CC[C@H]3C(=CCc4cc(O)ccc43)[C@@H]1CCC2=O | inactive | inactive | 54.5 µM (active) | 
COc1cccc(OC)c1O | inactive | inactive | inactive | 
CC1(C)C(=O)N(CO)C(=O)N1CO | inactive | inactive | inactive | 
CCCCCCCCCC(=O)N(C)C | inactive | inactive | inactive | 
N#CSCSc1nc2ccccc2s1 | 61.1 µM (active) | 17.2 µM (active) | 61.1 µM (active) | 
CCOC(=O)C1=C(C)NC(C)=C(C(=O)OCC)C1c1ccccc1/C=C/C(=O)OC(C)(C)C | inactive | 29.8 µM (active) | 29.8 µM (active) | 
CCc1cccc(CC)c1N(COC)C(=O)CS(=O)(=O)O | inactive | inactive | inactive | 
CCOCOCC | inactive | inactive | inactive | 
OCCC(O)CO (stereo unspecified) | inactive | inactive | inactive | 
CC(C)C(=O)OCc1ccccc1 | inactive | inactive | inactive | 
CC1CCCCC1 | inactive | inactive | inactive | 
COc1ccc(C#N)cc1 | inactive | inactive | inactive | 
CCCCCCCC(OC)OC | inactive | inactive | inactive | 
Cc1cccc(N(C)C)c1 | inactive | inactive | inactive | 
CCCC(O)C(O)CO (stereo unspecified) | inactive | inactive | inactive | 
C=C(C)CCCC | inactive | inactive | inactive | 
CC(C)(c1cc(Br)c(OCCO)c(Br)c1)c1cc(Br)c(OCCO)c(Br)c1 | inactive |  | 42.3 µM (active) | inactive
CC(C)(C)c1cc(/C=C2\SC(=N)NC2=O)cc(C(C)(C)C)c1O | inactive |  | 61.1 µM (active) | inactive
CCCCCCOc1ccc(O)cc1 | inactive |  | 27.3 µM (active) | 0.611 µM (active)
CCCC(=O)OCC(COC(=O)CCC)OC(=O)CCC | inactive | inactive | inactive | 
Cc1c(C(=O)O)cccc1[N+](=O)[O-] | inactive | inactive | inactive | 
